# Compounds without any hit were thinned out: in the full panel of roughly 79,000, 15% have a hit. A number with no mark means an inactive call. Activity calls are given as the source filed them. No stated cut-off is given here; in the data, active means growth inhibition above about 70%; inactive means the rest.
# How the values were obtained:
# [1] = NCI Yeast Anticancer Drug Screen. Data for the mlh1 strain (AID 171);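 further: 0% = growth of vehicle-treated control cultures of the same strain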; settings: S. cerevisiae mlh1 strain growth inhibition, hits give high values
# Procedure, shortened: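 Read-out: growth inhibition versus vehicle controls. Strain: engineered yeast with a defined DNA repair or cell cycle defect, compound-treated.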
# [2] = NCI Yeast Anticancer Drug Screen. Data for the sgs1 strain (AID 173);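 further: 0% = growth of vehicle-only control cultures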; settings: S. cerevisiae sgs1 mutant, hits give high values
# Procedure, shortened: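 Read-out: yeast growth inhibition relative to vehicle controls, following compound exposure of a strain with a defined DNA repair/cell cycle alteration.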
# [3] = NCI Yeast Anticancer Drug Screen. Data for the mlh1 rad18 strain (AID 175); settings: S. cerevisiae mlh1 rad18 strain growth inhibition, hits give high values
# Procedure, shortened: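 Yeast w/ defined DNA-repair lesions; compound exposure; growth vs vehicle controls → % inhibition.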
# [4] = NCI Yeast Anticancer Drug Screen. Data for the rad18 strain (AID 177); settings: S. cerevisiae rad18 mutant growth inhibition, hits give high values
# Procedure, shortened: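 Readout: growth inhibition vs vehicle controls. Cells: genetically altered yeast strain, DNA repair defect.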
# [5] = NCI Yeast Anticancer Drug Screen. Data for the rad52 strain (AID 147);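 further: 0% = growth of vehicle-treated control cultures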; settings: S. cerevisiae rad52 mutant growth inhibition, hits give high values
# Procedure, shortened: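 Read-out: growth inhibition versus vehicle-treated controls. Cells were a DNA repair-deficient yeast strain treated with compounds.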
# [6] = NCI Yeast Anticancer Drug Screen. Data for the wt1 strain (AID 149);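 further: 0% = growth of vehicle-treated wt1 cultures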; settings: S. cerevisiae wt1 strain (SPY 50644) growth inhibition, hits give high values
# Procedure, shortened: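 Measured: growth of wt1 yeast under compound versus vehicle treatment, reported as inhibition.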
# [7] = NCI Yeast Anticancer Drug Screen. Data for the rad50EPP+ strain (AID 151);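 further: 0% = growth of vehicle-treated control cultures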; settings: S. cerevisiae rad50 mutant strain, hits give high values
# Procedure, shortened: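 Growth inhibition read against vehicle controls in rad50EPP+ yeast, a strain altered in DNA damage repair, after compound exposure.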
# [8] = NCI Yeast Anticancer Drug Screen. Data for the mgt1 strain (AID 153); settings: S. cerevisiae mgt1 mutant growth inhibition, hits give high values
# Procedure, shortened: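 mgt1 yeast grown with test compound; read-out is growth inhibition versus vehicle-treated cultures.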
# [9] = NCI Yeast Anticancer Drug Screen. Data for the rad50 strain (AID 155);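 further: 0% = growth of vehicle-only cultures of the same strain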; settings: S. cerevisiae rad50 strain growth inhibition, hits give high values
# Procedure, shortened: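 Growth of the mutant yeast was measured after compound exposure and referenced to vehicle-treated cultures.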
# [10] = NCI Yeast Anticancer Drug Screen. Data for the mec2-1 strain (AID 157); settings: S. cerevisiae mec2-1 strain, hits give high values
# Procedure, shortened: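 Yeast mec2-1 mutant treated with compound. Readout: growth inhibition vs vehicle controls.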
# [11] = NCI Yeast Anticancer Drug Screen. Data for the rad14 strain (AID 159);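 further: 0% = growth of vehicle-treated control cultures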; settings: S. cerevisiae rad14 strain growth inhibition, hits give high values
# Procedure, shortened: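 Here, inhibition of yeast growth was measured after compound exposure, using a strain with a genetic defect in DNA damage repair and vehicle-treated cultures as the reference.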
# [12] = NCI Yeast Anticancer Drug Screen. Data for the sgs1 mgt1 strain (AID 161);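 further: 0% = growth of cultures given vehicle only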; settings: S. cerevisiae sgs1 mgt1 strain, hits give high values
# Procedure, shortened: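 Test agents were incubated with a DNA-repair-mutant yeast strain. Growth was then read and compared against vehicle-treated controls.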
# [13] = NCI Yeast Anticancer Drug Screen. Data for the CLN2oe strain (AID 163);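 further: 0% = growth of vehicle-only control cultures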; settings: S. cerevisiae CLN2oe strain, hits give high values
# Procedure, shortened: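 Read-out: yeast growth inhibition, expressed relative to vehicle-only controls. The strain bears an engineered cell-cycle alteration.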
# [14] = NCI Yeast Anticancer Drug Screen. Data for the bub3 strain (AID 167); settings: S. cerevisiae bub3 mutant strain, hits give high values
# Procedure, shortened: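 Whole-cell yeast assay. The mutant strain was incubated with compounds, and growth inhibition was determined by comparison with vehicle-treated cells.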
# [15] = NCI Yeast Anticancer Drug Screen. Data for the wt2 strain (AID 169);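 further: 0% = growth of vehicle-treated yeast cultures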; settings: S. cerevisiae wt2 strain growth inhibition, hits give high values
# Procedure, shortened: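 Read-out: growth inhibition versus vehicle-treated control cultures after compound exposure of the yeast strain.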
# [16] = NCI Yeast Anticancer Drug Screen. Data for the cln2 rad14 strain (AID 165);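 further: 0% = growth equal to vehicle treated cultures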; settings: S. cerevisiae cln2 rad14 strain, hits give high values
# Procedure, shortened: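 cln2 rad14 yeast strain; compound exposure; growth inhibition read vs vehicle controls.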
# [17] = at 5.0 µM (retest, dose inferred, filed as 0.5)
# [18] = at 50.0 µM (retest, dose inferred, filed as 5.0)
smiles,measurement,setting,value
CC(=O)Nc1ccc2c(c1)-c1ccccc1C2=O,growth inhibition,[1]; at 1.2 µM,-2%
same,growth inhibition,[1]; at 3.7 µM,-2%
same,growth inhibition,[1]; at 11.0 µM,1%
same,growth inhibition,[1]; at 33.0 µM,13%
same,growth inhibition,[1]; at 100.0 µM,82% (active)
same,growth inhibition,[2]; at 1.2 µM,-5%
same,growth inhibition,[2]; at 3.7 µM,-8%
same,growth inhibition,[2]; at 11.0 µM,-9%
same,growth inhibition,[2]; at 33.0 µM,8%
same,growth inhibition,[2]; at 100.0 µM,81% (active)
same,growth inhibition,[3]; [17],1%
same,growth inhibition,[3]; [18],20%
same,growth inhibition,[3]; at 50.0 µM,-1.15%
same,growth inhibition,[4]; at 1.2 µM,-3%
same,growth inhibition,[4]; at 3.7 µM,-5%
same,growth inhibition,[4]; at 11.0 µM,-3%
same,growth inhibition,[4]; at 33.0 µM,14%
same,growth inhibition,[4]; at 100.0 µM,89% (active)
O=C1c2ccccc2C(=O)N1CCCC(=O)n1cc(F)c(=O)[nH]c1=O,growth inhibition,[5]; at 1.2 µM,-31%
same,growth inhibition,[5]; at 3.7 µM,-33%
same,growth inhibition,[5]; at 11.0 µM,0%
same,growth inhibition,[5]; at 33.0 µM,29%
same,growth inhibition,[5]; at 100.0 µM,8%
same,growth inhibition,[6]; at 1.2 µM,-51%
same,growth inhibition,[6]; at 3.7 µM,-43%
same,growth inhibition,[6]; at 11.0 µM,-26%
same,growth inhibition,[6]; at 33.0 µM,-21%
same,growth inhibition,[6]; at 100.0 µM,34%
same,growth inhibition,[7]; at 1.2 µM,-25%
same,growth inhibition,[7]; at 3.7 µM,-16%
same,growth inhibition,[7]; at 11.0 µM,27%
same,growth inhibition,[7]; at 33.0 µM,69%
same,growth inhibition,[7]; at 100.0 µM,88% (active)
same,growth inhibition,[8]; at 1.2 µM,5%
same,growth inhibition,[8]; at 3.7 µM,23%
same,growth inhibition,[8]; at 11.0 µM,47%
same,growth inhibition,[8]; at 33.0 µM,74% (active)
same,growth inhibition,[8]; at 100.0 µM,91% (active)
same,growth inhibition,[9]; at 1.2 µM,-3%
same,growth inhibition,[9]; at 3.7 µM,2%
same,growth inhibition,[9]; [17],27%
same,growth inhibition,[9]; at 11.0 µM,18%
same,growth inhibition,[9]; at 33.0 µM,51%
same,growth inhibition,[9]; [18],66%
same,growth inhibition,[9]; at 50.0 µM,71.3% (active)
same,growth inhibition,[9]; at 100.0 µM,79% (active)
same,growth inhibition,[10]; at 1.2 µM,-24%
same,growth inhibition,[10]; at 3.7 µM,-19%
same,growth inhibition,[10]; [17],20%
same,growth inhibition,[10]; at 11.0 µM,18%
same,growth inhibition,[10]; at 33.0 µM,73% (active)
same,growth inhibition,[10]; [18],88% (active)
same,growth inhibition,[10]; at 50.0 µM,83.2% (active)
same,growth inhibition,[10]; at 100.0 µM,93% (active)
same,growth inhibition,[11]; at 1.2 µM,-33%
same,growth inhibition,[11]; at 3.7 µM,-40%
same,growth inhibition,[11]; at 11.0 µM,-26%
same,growth inhibition,[11]; at 33.0 µM,-7%
same,growth inhibition,[11]; at 100.0 µM,40%
same,growth inhibition,[12]; [17],24%
same,growth inhibition,[12]; [18],64%
same,growth inhibition,[12]; at 50.0 µM,85.2% (active)
same,growth inhibition,[13]; at 1.2 µM,2%
same,growth inhibition,[13]; at 3.7 µM,19%
same,growth inhibition,[13]; at 11.0 µM,-19%
same,growth inhibition,[13]; at 33.0 µM,10%
same,growth inhibition,[13]; at 100.0 µM,38%
same,growth inhibition,[14]; at 1.2 µM,9%
same,growth inhibition,[14]; at 3.7 µM,17%
same,growth inhibition,[14]; [17],11%
same,growth inhibition,[14]; at 11.0 µM,10%
same,growth inhibition,[14]; at 33.0 µM,45%
same,growth inhibition,[14]; [18],19%
same,growth inhibition,[14]; at 50.0 µM,46.5%
same,growth inhibition,[14]; at 100.0 µM,60%
same,growth inhibition,[15]; at 1.2 µM,-19%
same,growth inhibition,[15]; at 3.7 µM,-12%
same,growth inhibition,[15]; at 11.0 µM,16%
same,growth inhibition,[15]; at 33.0 µM,56%
same,growth inhibition,[15]; at 100.0 µM,82% (active)
same,growth inhibition,[1]; at 1.2 µM,-20%
same,growth inhibition,[1]; at 3.7 µM,-18%
same,growth inhibition,[1]; at 11.0 µM,17%
same,growth inhibition,[1]; at 33.0 µM,59%
same,growth inhibition,[1]; at 100.0 µM,78% (active)
same,growth inhibition,[2]; at 1.2 µM,-14%
same,growth inhibition,[2]; at 3.7 µM,7%
same,growth inhibition,[2]; at 11.0 µM,41%
same,growth inhibition,[2]; at 33.0 µM,72% (active)
same,growth inhibition,[2]; at 100.0 µM,88% (active)
same,growth inhibition,[3]; [17],39%
same,growth inhibition,[3]; [18],68%
same,growth inhibition,[3]; at 50.0 µM,60.2%
same,growth inhibition,[4]; at 1.2 µM,11%
same,growth inhibition,[4]; at 3.7 µM,5%
same,growth inhibition,[4]; at 11.0 µM,14%
same,growth inhibition,[4]; at 33.0 µM,42%
same,growth inhibition,[4]; at 100.0 µM,68%
S=C1SCN(C2CCCCC2)CN1C1CCCCC1,growth inhibition,[5]; at 1.2 µM,-21%
same,growth inhibition,[5]; at 3.7 µM,-25%
same,growth inhibition,[5]; at 11.0 µM,-14%
same,growth inhibition,[5]; at 33.0 µM,-1%
same,growth inhibition,[5]; at 100.0 µM,55%
same,growth inhibition,[6]; at 1.2 µM,-21%
same,growth inhibition,[6]; at 3.7 µM,-29%
same,growth inhibition,[6]; at 11.0 µM,-29%
same,growth inhibition,[6]; at 33.0 µM,-21%
same,growth inhibition,[6]; at 100.0 µM,40%
same,growth inhibition,[7]; at 1.2 µM,-51%
same,growth inhibition,[7]; at 3.7 µM,-36%
same,growth inhibition,[7]; at 11.0 µM,-3%
same,growth inhibition,[7]; at 33.0 µM,44%
same,growth inhibition,[7]; at 100.0 µM,88% (active)
same,growth inhibition,[8]; at 1.2 µM,-72%
same,growth inhibition,[8]; at 3.7 µM,-45%
same,growth inhibition,[8]; at 11.0 µM,-2%
same,growth inhibition,[8]; at 33.0 µM,-23%
same,growth inhibition,[8]; at 100.0 µM,64%
same,growth inhibition,[9]; at 1.2 µM,-4%
same,growth inhibition,[9]; at 3.7 µM,-8%
same,growth inhibition,[9]; [17],44%
same,growth inhibition,[9]; at 11.0 µM,-1%
same,growth inhibition,[9]; at 33.0 µM,13%
same,growth inhibition,[9]; [18],99% (active)
same,growth inhibition,[9]; at 50.0 µM,47.5%
same,growth inhibition,[9]; at 100.0 µM,67%
same,growth inhibition,[10]; at 1.2 µM,-65%
same,growth inhibition,[10]; at 3.7 µM,-78%
same,growth inhibition,[10]; [17],56%
same,growth inhibition,[10]; at 11.0 µM,-64%
same,growth inhibition,[10]; at 33.0 µM,-28%
same,growth inhibition,[10]; [18],100% (active)
same,growth inhibition,[10]; at 50.0 µM,63.5%
same,growth inhibition,[10]; at 100.0 µM,58%
same,growth inhibition,[11]; at 1.2 µM,-31%
same,growth inhibition,[11]; at 3.7 µM,-25%
same,growth inhibition,[11]; at 11.0 µM,-24%
same,growth inhibition,[11]; at 33.0 µM,2%
same,growth inhibition,[11]; at 100.0 µM,45%
same,growth inhibition,[12]; [17],0%
same,growth inhibition,[12]; [18],94% (active)
same,growth inhibition,[12]; at 50.0 µM,72.3% (active)
same,growth inhibition,[13]; at 1.2 µM,-21%
same,growth inhibition,[13]; at 3.7 µM,-19%
same,growth inhibition,[13]; at 11.0 µM,-16%
same,growth inhibition,[13]; at 33.0 µM,-1%
same,growth inhibition,[13]; at 100.0 µM,19%
same,growth inhibition,[16]; [17],10%
same,growth inhibition,[16]; [18],81% (active)
same,growth inhibition,[16]; at 50.0 µM,31.1%
same,growth inhibition,[14]; at 1.2 µM,-18%
same,growth inhibition,[14]; at 3.7 µM,-10%
same,growth inhibition,[14]; [17],20%
same,growth inhibition,[14]; at 11.0 µM,-23%
same,growth inhibition,[14]; at 33.0 µM,22%
same,growth inhibition,[14]; [18],94% (active)
same,growth inhibition,[14]; at 50.0 µM,82.8% (active)
same,growth inhibition,[14]; at 100.0 µM,71% (active)
same,growth inhibition,[1]; at 1.2 µM,-44%
same,growth inhibition,[1]; at 3.7 µM,-43%
same,growth inhibition,[1]; at 11.0 µM,-31%
same,growth inhibition,[1]; at 33.0 µM,-5%
same,growth inhibition,[1]; at 100.0 µM,79% (active)
same,growth inhibition,[2]; at 1.2 µM,-36%
same,growth inhibition,[2]; at 3.7 µM,-22%
same,growth inhibition,[2]; at 11.0 µM,-17%
same,growth inhibition,[2]; at 33.0 µM,24%
same,growth inhibition,[2]; at 100.0 µM,71% (active)
same,growth inhibition,[3]; [17],34%
same,growth inhibition,[3]; [18],99% (active)
same,growth inhibition,[3]; at 50.0 µM,49.1%
same,growth inhibition,[4]; at 1.2 µM,-57%
same,growth inhibition,[4]; at 3.7 µM,-38%
same,growth inhibition,[4]; at 11.0 µM,-39%
same,growth inhibition,[4]; at 33.0 µM,-3%
same,growth inhibition,[4]; at 100.0 µM,64%

# Reference: PubChem BioAssay (NCI)
